FMDV antiviral: antivirals against foot and mouth disease virus | FMDV antiviral cell-based qHTS | Potency, µM (series often up to 57.9 µM), for the others: at the highest dose activity change, negative = inhibition, hits mostly inhibitors | 410,000 compounds, 1.2% hits; calls by dose curve; tested in HEK293T cells; also: read-out not given here; nearly all actives have a fitted effect of over 45% in size
LASV entry inh: Lassa virus entry inhibition | AID 540256 | Potency, µM (doses to about 37.9 µM), for the others: at the top dose activity change, negative = inhibition, actives largely listed as inhibitors | Lassa virus pseudotype entry inhibition, cell reporter | 300,000 compounds, 1.2% hits; calls by dose curve; tested in HEK293 cells; also: nearly all actives have a fitted effect of over 50% in size
Marburg entry inh: Marburg virus entry inhibition. Marburg virus pseudotyped entry inhibition, cell reporter. Potency, µM (top dose mostly 37.8 µM), without a hit: at the top dose activity change, negative = inhibition, usual class: inhibitors. 300,000 compounds, 1.8% hits. AID 540276; calls by dose curve; tested in HEK293 cells
HCV inh: inhibitors of hepatitis C virus infection. Huh7.5.1 HCVcc-Cre infection, luciferase reporter, 44 h. 340,000 compounds, 3.4% hits. Potency, µM (highest dose often 41.8 µM), inactives show at the top dose activity change, negative = inhibition, usual class: inhibitors; active = well fitted inhibition curve with a large enough effect; inconclusive = small, poorly fitted or top-dose-only effect, or another doubt; inactive = no such curve, though single readings can be large or run the other way
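Cells (1,000/well) were plated 4 h before compound, then infected with HCVcc-Cre virus (~0.5 moi). After 44 h further culture, infection was read as luciferase luminescence following a 15 min substrate incubation at room temperature.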
VACV Venus inh: vaccinia inhibition (Venus reporter); Vaccinia virus Venus reporter expression, fluorescence; 330,000 compounds, 0.46% hits; Potency, µM (doses to about 36.5 µM), inactives show at the top dose activity change, negative = inhibition, actives largely listed as inhibitors; calls by dose curve; tested in A549 cells; also: nearly all actives have a fitted effect of over 30% in size
VACV mCherry inh: vaccinia inhibition (mCherry reporter); Vaccinia virus mCherry reporter infection, fluorescence; Potency, µM (titrated, usually from 36.5 µM), without a hit: at the highest dose activity change, negative = inhibition, most hits filed as inhibitors; 310,000 compounds, 0.63% hits; calls by dose curve; tested in A549 cells; also: nearly all actives have a fitted effect of over 35% in size
An asterisk follows results filed as active; i = inactive; ? = inconclusive; . = not tested or not shown; [ ] = remark or other dose. An excerpt weighted towards active compounds, which were near 5.3% of everything screened. % is scaled to controls: 0 for no effect and ±100 for the full control effect; potency is read from the fitted curve at half-maximal effect.

SMILES | FMDV antiviral | LASV entry inh | Marburg entry inh | HCV inh | VACV Venus inh | VACV mCherry inh
O=C(N/N=C/c1cccc([N+](=O)[O-])c1)c1cc2ccccc2o1 | -4% | 0% | ? | 11µM* | -25% | -1%
C1=Cc2ccccc2/C1=C(\Cc1ccncc1)Oc1ccncc1 | . | . | . | . | ? | -21%
C(=C\c1nc2ccccc2[nH]1)/c1ccccc1 | 16µM* | ? | ? | 11µM* | . | .
Cn1c(=O)n(CCOc2ccc([N+](=O)[O-])cc2)c2ccccc21 | 17% | 2% | 7%[14.2 µM] | 2% | -22% | i
Cc1c(O)ccc2c(CN(C)Cc3ccccc3)cc(=O)oc12 | -17% | ? | 12µM* | -21% | -13% | i
CN=C1c2cc3cc(OC)ccc3n2CCN1Cc1ccccc1 | -24% | ? | 11µM* | -29% | -27% | ?
COc1ccc(N2CCN(C(=S)Nc3ccccc3)CC2)cc1 | 16% | ? | ? | -10% | -7% | -18%
CC(NC(=O)Cn1ncc(Cl)c(Cl)c1=O)C12CC3CC(CC(C3)C1)C2 (centres undefined) | ? | ? | ? | 10µM* | ? | ?
CN(C)CCC=C1c2ccccc2C=Cc2ccccc21 | -26% | 8.2µM* | 6.5µM* | 32µM* | -16% | -9%
CC(=Nc1ccccc1N)c1c(C)cc(=O)n(O)c1O | 21% | . | . | . | . | .
Cc1nc2ccc(NS(=O)(=O)c3ccc4c(c3)OCCO4)cc2s1 | -13% | ? | ? | 3.2µM* | ? | .
COc1ccc(CN2CCN(C(=O)c3ccc(S(=O)(=O)N4CCCCCC4)cc3)CC2)cc1F | 14µM* | ? | ? | ? | -24% | ?
CCN(CCNCC(O)COCc1ccc(Cl)cc1)c1cccc(C)c1 (centres undefined) | ? | ? | ? | 16µM* | -28% | ?
CN(C)CCCNC(=O)c1cc2sc3ccccc3c2s1 | -2% | -23% | ? | 10µM* | -13% | -28%
CC1CCN(Cc2c(C(=O)N/N=C/c3cc(Cl)ccc3O)nnn2-c2nonc2N)CC1 | -15% | ? | 3.5µM* | 10µM* | ? | 5µM*
CCN(CC)S(=O)(=O)c1ccc(-c2nnco2)cc1 | -4% | -2% | 0% | 8% | -5% | -17%
O=C(CSc1n[nH]c(-c2ccc(Cl)cc2Cl)n1)Nc1ccccn1 | -27% | 5% | -12% | -29% | -13% | -27%
CCN(CC)c1cc(C)c2cc(NC(=O)c3cccc(OC)c3)ccc2n1 | 0% | ? | ? | . | -17% | -17%
COc1ccc(-c2nc3ccccc3n3c(-c4cccc(C)c4)c4c(=O)n(C)c(=O)n(C)c4c23)cc1 | ? | 3%[46.1 µM] | ? | . | -9% | -23%
Cc1ccc(/C(=N\O)c2oc3c(C)c4oc(=O)cc(C)c4cc3c2C)cc1 | ? | 0.37µM* | 2.9µM* | 5.6µM* | ? | ?
O=C(CCn1cnc(-c2ccccc2)c1-c1ccccc1)N/N=C/c1ccccc1O | -7% | 23µM* | ? | ? | . | .
Cc1nc(N/N=C\c2ccc3c(c2)OCO3)sc1C | 23% | 6%[46.1 µM] | 21%[46.1 µM] | 13% | ? | 16µM*
COc1ccc(OC)c2[nH]c(C(=O)N/N=C/c3ccccc3O)cc12 | ? | . | . | 3.2µM* | ? | ?
CCOC(=O)c1sc(NC(=O)CSc2nnnn2-c2ccc(C)cc2C)nc1C | -8% | -9% | 0% | 8% | -3% | .
O=C(NCCc1csc(-c2cccnc2)n1)c1ccco1 | -15% | . | . | 11% | -12% | i
SMILES | FMDV antiviral | LASV entry inh | Marburg entry inh | HCV inh | VACV Venus inh | VACV mCherry inh
CC(=O)N(CCCc1ccc(C(C)(C)C)cc1)CCCN(C)C | . | -7% | ? | 7.9µM* | -8% | i
COc1ccccc1C(=O)OCC(=O)Nc1ccc(N2CCCCC2)cc1 | . | . | . | . | -11% | -3%
O=C(c1ccc(COc2ccc(Cl)cc2)o1)N1CCN(Cc2ccc3c(c2)OCO3)CC1 | . | ? | -21% | 8.9µM* | -19% | -22%
Cc1c(Cl)cccc1NC(=S)NC(=O)c1ccccc1 | 19% | . | . | . | 12% | 1%
c1ccc(-c2nc(N3CCCCCC3)c3ccccc3n2)nc1 | 25µM* | 4µM* | ? | 1.6µM* | 5µM* | .
CCOc1cc2c(cc1OCC)CN(C(=O)c1cccc(S(=O)(=O)N3CCCC3)c1)CC2 | -22% | . | . | 8.9µM* | . | .
Cc1ccc(S(=O)(=O)/N=C(\CCl)N2CCOCC2)cc1 | 25µM* | ? | ? | 10µM* | ? | ?
CC(C)CNC(=O)N1[C@H](c2cccs2)[C@@H](C)C(=O)[C@@H](C)[C@@H]1c1cccs1 | -4% | 11%[46.1 µM] | -11%[46.1 µM] | . | -16% | -10%
CCOC(=O)/C(=C/C=C1\Sc2ccccc2N1CC)C(C)=O | -14% | ? | ? | ? | -25% | -18%
COc1ccc(OC)c(/C=N/NC(=O)c2cc3c(OC)cc(OC)cc3[nH]2)c1 | ? | ? | ? | 25µM* | ? | ?
O=C(NCc1ccc(F)cc1)c1ccccc1OCc1ccccc1 | ? | ? | ? | -28% | -21% | -2%
C=C1C=C(C)n2ncc(C(=O)N(CCc3ccccc3)Cc3ccccc3)c2N1 | . | . | . | . | -11% | -13%
COc1ccc(-c2nc(CCNC(=O)c3cccs3)cs2)cc1 | ? | ? | . | 35µM* | -18% | -20%
O=C(CCNC(=O)c1ccco1)Nc1cccc(C(F)(F)F)c1 | -3% | -10%[46.1 µM] | 2%[46.1 µM] | 2% | 0% | i
C/C(Cl)=C\Cn1c(O)c(N=NC(N)=S)c2cc(Br)ccc21 | ? | . | . | 11µM* | . | .
COc1cc(C(=O)Nc2ccc(Cl)c(C(F)(F)F)c2)cc(OC)c1OC | ? | -5% | -31% | 14µM* | ? | ?
CCOc1ccc(CCNC(=O)c2cc3sccc3n2CC)cc1OCC | ? | 15µM* | ? | 7.9µM* | -13% | -3%
Nc1c(C(=O)Nc2ccccc2)nnn1Cc1ccc(F)cc1Cl | 25% | -20%[46.1 µM] | ? | . | -16% | -15%
CCn1c(=O)c(=O)[nH]c2cc(C(=O)NC3CCCc4ccccc43)ccc21 (centres undefined) | 24% | ? | 21µM* | ? | . | .
CC(C)c1ccc(NC(=O)CN2C(=O)NC(C)(C3CC3)C2=O)cc1 (centres undefined) | -12% | 2% | 13% | -25% | -28% | -13%

Screening results from PubChem BioAssay.
